Screening results: PubChem BioAssay, several laboratories
CYP2C19 activ: increases human CYP2C19 enzyme activity; recombinant CYP2C19, luciferin-H EGE luminescence; hits give high values; 0 = fully inhibited enzyme, 1 = untreated enzyme; P33261; 96,000 tested, under 10 active; activation factor at 5 µM; AID 1025;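 active means activation factor of at least 2 at 5 µM in the primary screen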;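 further: 0 = wells with 2.5 mM tranylcypromine and 1 = vehicle-only wells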
CYP2C9 inhib: blocks human cytochrome P450 2C9; P11712; CYP2C9 Supersomes, luciferin-H conversion, luminescence; inhibition, % at 5 µM; 20% of 96,000 active;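 active means blocking of liver enzyme CYP2C9 beyond about 50% at 5 µM, limit read from the data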
Target sequence (P11712 whole entry, looked up): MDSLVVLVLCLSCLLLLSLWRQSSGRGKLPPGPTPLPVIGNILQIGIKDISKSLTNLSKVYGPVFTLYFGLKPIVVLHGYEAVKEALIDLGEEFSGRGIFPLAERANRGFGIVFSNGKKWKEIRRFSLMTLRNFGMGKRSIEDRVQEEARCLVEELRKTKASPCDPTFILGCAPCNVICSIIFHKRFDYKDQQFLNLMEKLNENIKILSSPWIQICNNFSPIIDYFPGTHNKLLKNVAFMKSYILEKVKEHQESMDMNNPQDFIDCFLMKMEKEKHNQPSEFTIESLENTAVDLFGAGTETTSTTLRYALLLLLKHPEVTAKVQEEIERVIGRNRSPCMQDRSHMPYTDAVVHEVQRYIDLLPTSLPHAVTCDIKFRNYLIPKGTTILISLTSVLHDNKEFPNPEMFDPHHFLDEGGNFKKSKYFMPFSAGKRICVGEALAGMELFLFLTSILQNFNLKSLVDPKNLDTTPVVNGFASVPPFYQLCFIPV
CYP2C9 act: activators of human CYP2C9. P11712. recombinant CYP2C9, luciferin-H conversion, luminescence; hits give high values; factor 1 = untreated enzyme, 0 = blocked. activation factor at 5 µM. 1.4% of 96,000 active;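 active means activation factor of 2 or more for CYP2C9 at a 5 µM dose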;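 further: 0 = sulfaphenazole-blocked wells and 1 = vehicle-only wells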
Cav32 inh: human Cav3.2 channel inhibition, primary screen; O95180; Cav3.2-expressing cells, Fluo-4 calcium fluorescence FDSS; hits give low values; B-score at 10 µM; 4% of 100,000 active; AID 449739;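 active means single-dose well whose peak fluorescence ratio is a statistical outlier from its plate by either plate-standardised score or position-corrected B-score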
CYP2C19 inhib: human CYP2C19 inhibition; CYP2C19 Supersomes, luciferin-H EGE luminescence, 30 min; inhibition, % at 5 µM; 21% of 96,000 active; AID 778;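 active means CYP2C19 inhibition above a set limit at 5 µM in the primary screen, cut at about 50% in these data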;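 further: plate controls were negative control wells for no effect and 2.5 mM tranylcypromine positive control for full effect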
* marks the source's active call; other numbers are inactive results; / = not tested or not shown. Compounds with a hit are over-represented: about 27% of the library has one in this group of screens.

SMILES	CYP2C19 activ	CYP2C9 inhib	CYP2C9 act	Cav32 inh	CYP2C19 inhib
O=C(c1cn(-c2ccccc2)nc1-c1cccs1)N1CCOCC1	0.9	38	0.6	-0.073	15
Cc1cc(C(=O)Nc2cccc(O)c2)co1	0.8	14	0.9	0.94	16
CN(C)c1ccc(C(CC(=O)O)NC(=O)c2ccc(Cl)cc2)cc1 (stereo not given)	0.9	3	1	/	14
COc1ccc2c(c1)CCc1c(C(=O)NCc3ccco3)noc1-2	0.4	-41	1.4	0.015	62*
CCCCNc1nc(-c2ccccc2)nc(-n2ccnc2)n1	0.1	85*	0.1	-1.2	86*
Cc1cc(C)cc(N2C(=O)CC(Sc3nnnn3-c3ccccc3)C2=O)c1 (stereo not given)	0.5	-49	1.5	-0.083	54*
Cc1ccc(C(C(=O)NCc2ccccc2)N(C(=O)c2csnn2)c2cccc3ccccc23)o1 (stereo not given)	0.5	14	0.9	-7*	47
O=C(Cn1ncc2c1-c1ccccc1OC2)Nc1nc2ccccc2s1	0.5	55*	0.4	-9.4*	46
O=S(=O)(NCCSc1ccccc1)c1ccc(F)cc1	0.6	13	0.9	-5.7*	40
COc1ccc2nc(SCC(=O)Nc3ccc(S(=O)(=O)Nc4nccc(C)n4)cc3)[nH]c2c1	0.7	23	0.8	1.2	29
N/C(=N\OS(=O)(=O)c1ccc2ccccc2c1)c1ccncc1	0.7	68*	0.3	0.24	30
CC(C)(C)c1csc(NC(=O)Cn2c(=O)oc3ccccc32)n1	0.8	45	0.6	-10*	19
COc1ccc2c(c1)C1(Nc3ccccc3-c3nc4ccccc4n31)C(=O)N2 (stereo not given)	1.1	25	0.7	-0.66	-12
CC1CN(C(=O)c2cc3ccccc3oc2=O)CC(C)O1 (stereo not given)	1	-79	1.8	1.3	-1
COc1cccc(-c2ccc(-c3noc(-c4cccs4)n3)c(OC)n2)c1	1	-2	1	-0.024	3
CCSc1nnc(-c2cccc(S(=O)(=O)N(CC)CC)c2)n1Cc1ccccc1	0.1	76*	0.2	-2	90*
Cc1nc2ccccc2c(=O)n1C1CCCCCC1	0.4	13	0.9	-1.4	58*
CC(=O)N1CCN=C1SCc1ccccc1	0.9	-4	1	0.42	8
CO/N=C/c1ccc(N2CCN(C(=O)c3ccc(Cl)cc3Cl)CC2)c([N+](=O)[O-])c1	0.7	30	0.7	-1.6	26
CC(=O)c1ccc(Oc2ncnc3sccc23)c(CN2CCOCC2)c1	/	/	/	1.6	/
COc1ccc(CCN(C(=O)C(F)(F)F)C(C(=O)NC2CCCC2)c2cccs2)cc1 (stereo not given)	0.4	77*	0.2	-3.3	63*
Cc1ccccc1C(=O)N=c1sccn1C	0.1	22	0.8	0.62	93*
CCOCCCNC(=O)C(NC(=O)C1CCC(=O)N1)c1ccc(C)cc1 (stereo not given)	1.2	-11	1.1	-0.031	-24
CCOC(=O)CSc1ncc(OC)c(Sc2ccc(Cl)cc2)n1	0.7	58*	0.4	-11*	30
Cc1nc2scc(-c3cccs3)c2c(=O)n1-n1cccc1	0.5	58*	0.4	-3	53*
SMILES	CYP2C19 activ	CYP2C9 inhib	CYP2C9 act	Cav32 inh	CYP2C19 inhib
Cc1c(C(=O)OC2CCCC2C)[nH]c2c1C(=O)CCC2 (stereo not given)	1	54*	0.5	-0.46	5
CCOC(=O)C1=C(C)N(CCCCCC(=O)O)C(=O)NC1c1ccccc1OC(=O)c1cccs1 (stereo not given)	/	/	/	0.99	/
O=C(CN1CCCc2ccccc21)NCc1ccc2c(c1)OCO2	0	30	0.7	-0.16	99*
COC(=O)c1cc(-c2c[nH]c3ccccc23)n[nH]1	0.1	84*	0.2	0.079	85*
CN(C)N=Nc1ccc(S(=O)(=O)N2CCSC2C(=O)O)cc1 (stereo not given)	/	/	/	0.3	/
COc1cc(C)c(S(=O)(=O)N2CCOCC2)cc1C(C)C	0.5	10	0.9	-1.5	53*
CCOc1ccc(-c2nc(-c3ccccc3C)no2)cc1	0.7	-27	1.3	0.23	26
CON/C=C(\C=Nc1ccc(F)cc1)c1ncc(C(F)(F)F)cc1Cl	1.1	21	0.8	-0.12	-15
O=C(CSc1nnc(-c2ccco2)n1Cc1ccccc1)c1ccccc1	0.1	87*	0.1	-3.6	93*
CCn1c(SCC(=O)NCCc2ccccc2)nc2c(c1=O)SC(C)C2 (stereo not given)	0.2	92*	0.1	0.72	76*
O=c1c2ccccc2nc(-c2ccccc2)n1Cc1ccc(Cl)cc1	0.2	82*	0.2	-4	77*
CCC(C)(C)n1nnnc1C(c1cc(OC)c(OC)c(OC)c1)N1CCN(c2ccccc2)CC1 (stereo not given)	0.8	6	0.9	0.3	24
NC(=O)c1ccsc1NC(=O)C1CCCCC1	0.4	33	0.7	0.2	63*
COc1cc(-c2nc(S(=O)(=O)c3ccc(C)cc3)c(N(C)C)o2)cc(OC)c1OC	0.9	56*	0.4	1	13
CCOC(=O)c1c(C)oc2c(F)c(F)c(F)c(F)c2c1=O	1	2	1	/	4
O=C(c1ccc2c(c1)OCO2)N1CCN=C1SCc1ccccc1	0.7	32	0.7	-5.4*	35
CC1(C)Oc2cc3oc(-c4cc(O)cc(O)c4)cc3cc2CC1O (stereo not given)	/	/	/	-1.1	/
S=C(NCc1ccccn1)Nc1ccc(Cl)cc1	0.4	28	0.7	-0.0061	60*
CC1(Cc2ccc3c(c2)OCO3)NC(=O)NC1=O (stereo not given)	1	-24	1.2	-0.55	-4
CCO[C@@H]1OC(C(=O)N2CCN(Cc3ccc4c(c3)OCO4)CC2)=C[C@H](C2CCCCC2)[C@H]1CCCO	/	/	/	-0.75	/
CCOC(=O)C1CCN(c2ncnc3c2oc2ccccc23)CC1	0.7	32	0.7	-0.99	31
CN(C)c1ccc(NC(=O)CC2NCCNC2=O)cc1 (stereo not given)	1.2	-12	1.1	0.46	-16
Cc1ccc(S(=O)(=O)N(C)CC(=O)N2CCCC2)cc1	/	/	/	-1.2	/
C=CCNc1nc(-c2ccccc2)c(C(=O)OCC)cc1C#N	0.7	25	0.8	-4.4*	26
CCN(CC)c1nc2ccccc2nc1-n1nc(C)cc1C	0.5	39	0.6	-0.89	48
CC(N=C1NS(=O)(=O)c2ccccc21)C(=O)NCc1ccc2c(c1)OCO2 (stereo not given)	0.4	86*	0.1	-0.25	58*
CCNc1nc(NC(C)C)nc(Oc2ccc(OCCOc3ccccc3)nn2)n1	0.6	42	0.6	0.041	44
CCCNc1nc2c(c(=O)n(C)c(=O)n2C)n1CCC(C)C	0.9	48	0.5	0.61	6
COC(=O)COc1ccc(S(=O)(=O)Nc2ccc(C(N)=O)cc2)cc1C	0.8	55*	0.5	-1.1	20
